# Reference: paper PMC5540273 (PLoS ONE, 2017)
# What was measured:
# Conditions in all cases: concentration: 1 μM, replicates: in singlicate; n = 1
# [1] = tested on: T1, BIKE
# T1 construct: gene BMP2K
# [2] = tested on: BLK
# [3] = tested on: BMPR1A
# [4] = tested on: BMPR1B
# [5] = tested on: BMPR2
# [6] = tested on: BMX
# [7] = tested on: BRAF
# [8] = tested on: T2, BRK
# T2 construct: gene PTK6
# [9] = tested on: BRSK1
# [10] = tested on: BRSK2
# 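Also: KINOMEscan kinase panel screen.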
Compound,%Inh [1],%Inh [2],%Inh [3],%Inh [4],%Inh [5],%Inh [6],%Inh [7],%Inh [8],%Inh [9],%Inh [10]
Cn1cncc1C(=O)NC1CCN(c2ccnc(Nc3ccc(F)cc3)n2)C1 (stereo not shown) [GSK1379717],7%,0%,5%,0%,6%,0%,0%,0%,1%,0%
COc1ccc(-c2coc3ccc(-c4nnc(C)o4)cc23)cc1,0%,3%,18%,0%,0%,0%,0%,0%,0%,100%
CC(C)c1cc(-c2ccc3c(N)n[nH]c3c2)nc(N)n1 [GSK2250882],72%,5%,0%,0%,4%,18%,0%,14%,40%,22%
Cc1ccccc1-c1cc(-c2c[nH]nc2-c2ccccn2)ccn1 [GW680061],2%,32%,0%,0%,7%,1%,6%,18%,0%,0%
CCCCc1nn2ncccc2c1-c1ccnc(NC2CC2)n1 [GW684374],23%,0%,0%,0%,0%,4%,7%,0%,0%,0%
CC[C@@H]1CO[C@H](C(=O)Nc2ccccc2)CN1c1cc(-c2ccc3c(N)n[nH]c3c2)nc(NC)n1 [GSK2376236],15%,0%,0%,0%,0%,41%,0%,7%,0%,1%
CC(=O)c1c(C)c2cnc(Nc3ccn(C)n3)nc2n(C2CCCC2)c1=O,22%,0%,0%,0%,0%,0%,3%,8%,0%,0%
CNc1nc(-c2ccc3c(N)n[nH]c3c2)cc(N2C[C@@H](C(=O)NC3CCCCC3)OC[C@H]2C)n1 [GSK2375584],24%,0%,0%,0%,0%,23%,0%,14%,14%,19%
CNC(=O)c1ccc(C)c(-n2c(C)cc(OCc3ccc(F)cc3F)c(Br)c2=O)c1,3%,0%,39%,0%,0%,0%,0%,0%,0%,0%
COc1nccc(-c2c(-c3ccc(F)cc3)ncn2CCCN2CCOCC2)n1 [SB-282852],0%,0%,0%,0%,25%,0%,20%,0%,0%,0%
O=C(Nc1n[nH]c2nc(-c3ccco3)c(Br)cc12)C1CCN(Cc2ccccc2)C1.O=C(O)[C@H](O)[C@@H](O)C(=O)O (stereo not shown) [SB-742034],0%,0%,32%,10%,16%,0%,0%,9%,18%,37%
Cn1cncc1-c1cc2c(Nc3ccc(OCc4ccccc4)cc3)ncnc2cn1 [GW281179],4%,27%,13%,0%,8%,1%,0%,19%,0%,2%
Cc1ccc(NC(=O)Nc2ccccc2)cc1-c1ccc(C(=O)Nc2ccncc2)cc1 [GSK1398471],20%,33%,0%,0%,0%,18%,32%,15%,9%,2%
COc1ccc2cc(-c3nc(-c4ccccc4C(C)C)[nH]c3-c3ccncc3)ccc2c1 [SB-660566],0%,0%,17%,0%,5%,0%,6%,22%,4%,10%
COc1ccc(Nc2nccc(N3CCC(NC(=O)C(C)c4ccc(Cl)cc4)CC3)n2)cc1 (stereo not shown) [GSK1379812],36%,5%,0%,0%,7%,28%,0%,0%,0%,13%
Nc1nccc(-c2c(-c3ccc(F)cc3)ncn2C2CCN(Cc3ccccc3)CC2)n1 [SB-219980],0%,0%,0%,2%,0%,0%,0%,0%,0%,0%
Cc1ccc(NC(=O)Nc2ccc(Cl)c(C(F)(F)F)c2)cc1-c1ccc(C(=O)Nc2ccncc2)cc1 [GSK1398470],8%,7%,6%,0%,0%,21%,73%,29%,7%,0%

Compound,%Inh [1],%Inh [2],%Inh [3],%Inh [4],%Inh [5],%Inh [6],%Inh [7],%Inh [8],%Inh [9],%Inh [10]
O=C(Nc1n[nH]c2cc(-c3ccsc3)ccc12)C1CC1 [SB-732932],54%,0%,27%,22%,32%,15%,9%,0%,59%,61%
Cc1ccccc1Cn1ccn2c(=O)cc(N3CCOCC3)nc12 [GSK2269905],16%,10%,0%,0%,0%,3%,0%,22%,0%,98.6%
Cc1ccc(NC(=O)c2ccc(Cl)cc2)cc1-c1ccc(C(=O)Nc2ccncc2)cc1 [GSK1398467],13%,1%,0%,0%,0%,8%,0%,0%,0%,18%
COc1ccc(Nc2nccc(NCCNC(=O)Nc3cc(C)ccc3C)n2)cc1 [GSK1379899],28%,36%,0%,0%,0%,0%,4%,0%,4%,7%
Fc1ccc(-c2nn3cccc(F)c3c2-c2ccncc2)cc1 [GW475620],34%,20%,24%,0%,0%,8%,29%,11%,0%,0%
O=c1cc(N2CCOCC2)nc2n(Cc3cccc(Cl)c3Cl)c3ccccc3n12 [GSK2299009],38%,50%,2%,0%,0%,1%,0%,17%,8%,22%
COc1cccc(CNC(=O)NC2CCN(c3ccnc(Nc4ccc(F)cc4)n3)C2)c1 (stereo not shown) [GSK1379723],19%,0%,0%,0%,3%,7%,10%,17%,0%,0%
CS(=O)(=O)CCNCc1nc(-c2ccc3ncnc(Nc4ccc5c(cnn5Cc5ccccc5)c4)c3c2)cs1.Cl.Cl [GW569716],0%,38%,0%,0%,16%,2%,0%,17%,0%,0%
Cc1cnc(N)c(/C=C/c2cncc(C(=O)NCCc3ccc(Cl)cc3Cl)c2)c1.Cl [GSK190937],23%,3%,0%,0%,0%,19%,1%,7%,0%,0%
Cc1c(Cn2c3ccccc3n3c(=O)cc(N4CCOCC4)nc23)cccc1C(F)(F)F [GSK2306394],7%,34%,0%,0%,0%,0%,8%,3%,0%,0%
COc1ccc(CSc2nnc(-c3ccc4ncsc4c3)o2)cc1C(F)(F)F,0%,0%,17%,0%,0%,0%,0%,0%,0%,0%
CS(=O)(=O)CCNCc1nc(-c2ccc3ncnc(Nc4ccc(OCc5ccccc5)c(Cl)c4)c3c2)cs1.Cl [GW582764],0%,48%,0%,0%,15%,0%,2%,3%,0%,0%
COc1ccc(CSc2nnc(-c3ccc4c(c3)CCO4)o2)cc1,0%,0%,0%,0%,0%,0%,0%,0%,0%,0%
Fc1ccc(-c2nc3n(c2-c2ccncc2)CCS3)cc1 [GI98581],32%,45%,0%,0%,0%,12%,0%,13%,0%,0%
FC(F)(F)c1ccccc1-c1cc(-c2c[nH]nc2-c2ccccn2)ccn1 [GW679396],24%,1%,13%,0%,7%,0%,0%,20%,0%,0%
Cc1cccc2c(-c3ccncn3)c(-c3ccc(F)cc3)nn12 [GW515532],10%,33%,0%,0%,0%,0%,22%,0%,6%,10%
COC(=O)C(Cc1ccccc1)NC(=O)NC1CCN(c2ccnc(Nc3ccc(F)cc3)n2)C1 (stereo not shown) [GSK1379714],17%,10%,0%,0%,22%,29%,0%,12%,0%,0%
